The nature of assay [1]: reduction of polyQ htt aggregates in cells – imaging, exon1htt(103Q)mCFP cells, high-content imaging, primary screen (AID 483;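 active means visual image review flags a hit and inhibition of aggregation exceeds 20%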;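 further: compound exposure lasted 3 days before fixation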;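 on nuclei count: percent of the per-plate median nuclei count of sample wells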). Particulars: exon1htt(103Q)mCFP cell line, aggregate imaging, at 2 µM; inhibition of aggregation: stronger effect = higher value; nuclei count: measured here: cell count, toxicity.
Assay [2] can be described thus: endothelial E-selectin expression blockers – imaging, HUVEC, immunofluorescence, MLSMR starter and 10KST1 sets, primary screen (AID 487;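 active means visually confirmed hit in the image check and inhibition above 20%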;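 on inhibition: signal is fraction of cell area covered by stained E-selectin grains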;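 on nuclei count: 100% = median nuclei count of all wells on the same plate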). Particulars: HUVEC TNFalpha-induced E-selectin immunofluorescence imaging, at 2 µM; inhibition: stronger effect = higher value; nuclei count: measured here: cell number, toxicity.
Assay [3] is described as follows: Primary imaging screen for DUSP6 inhibitors that restore phospho-Erk in transfected HeLa cells, chemical complementation (AID 609;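 active means compounds giving at least 50% inhibition in the cell-based MKP-3 phosphatase rescue imaging test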;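 on inhibition: phospho-Erk level distribution per well compared with pooled transfected vehicle control wells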). Particulars: HeLa MKP-3 transfected, phospho-Erk imaging KS statistic, at 10 µM, cells stimulated with TPA for 15 min.
Assay [4] concerns the target Dual specificity protein phosphatase 6 (Homo sapiens) (UniProt Q16828). The assay is described as above. Particulars: HeLa MKP-3 transfected, phospho-Erk imaging KS statistic; at 10 µM; stronger effect = higher value; cells stimulated with TPA for 15 min.
For assay [5], the target named is Voltage-gated potassium channel subunit beta-2 (Rattus norvegicus) (UniProt P62483). The assay is described as follows: inhibitors of rat Kvbeta2 reductase activity – biochemical, NADPH fluorescence, primary screen (AID 622;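 active means fluorescence slope higher than the sample average by over 3 SD, cut at about -0.22 in these data, passing the limit was not always enough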;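 further: slope of raw intensity against log time taken from 70 to 1610 s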). Particulars: recombinant KvBeta, 4-cyanobenzaldehyde reduction, at 10 µM, stronger effect = higher value.
Assay [6] has the same target. Nature of the assay: enhancers of rat Kvbeta2 NADPH turnover – biochemical, NADPH fluorescence, primary screen (AID 623;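 active means NADPH fluorescence slope more negative than the mean of all samples by about 3 SD, 99.7% confidence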;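 further: fluorescence intensity change per second fitted from 20 to 320 s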). Particulars: Recombinant KvBeta, NADPH fluorescence decrease slope, 10 min; at 10 µM; stronger effect = lower value.
Assay [7] has as its target Alpha-2C adrenergic receptor (Homo sapiens) (UniProt P18825). Nature of the assay: compounds altering alpha2C-coupled GIRK flux – cell-based, HEK293 alpha2C/GIRK1/2, thallium flux, primary screen (AID 624;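 active means fluorescence slope after compound addition differing from the mean of all screened samples at 99.7% confidence, in either direction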;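 further: slope of fluorescence ratio to pre-addition baseline per second over 15 to 24 s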). Particulars: thallium flux BTC fluorescence, at 10 µM, actives lie on both sides.
A short description of assay [8]: inhibitors of larval lipid processing in zebrafish, primary screen, whole organism, PED6 fluorescence, gall bladder and intestine (AID 686;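 active means a full or partial loss of lipid-probe fluorescence in the fish gall bladder, intestine or both, judged by eye; inactive means no fluorescence loss, or compound toxic to the fish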;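 further: larvae 5 to 7 days old with five fish per well; signal comes from phospholipase A2 cleavage of quenched PED6 carried via bile; overnight exposure to compound and PED6 before scoring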). Particulars: Zebrafish larvae PED6 lipid processing, fluorescence scoring; screened at 20 µM (by protocol).
Assay [9] in a line: loss of swimming-algae plug formation – whole organism, Chlamydomonas reinhardtii, WT vs cilia-less mutant, absorbance, 96-well, primary screen (AID 463189).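 Further: 0% = wild type cc124 cells in DMSO and 100% = ciliumless bld1 mutant cells.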 Particulars: Chlamydomonas reinhardtii gravitaxis, OD600 absorbance, 2 days; at 10 µM; stronger effect = higher value.
A short description of assay [10]: blockers of RIG-like receptor reporter activation – cell-based, Sendai virus stimulus, luciferase, 10K MLSCN set, TLR/RLR signaling modifier project, primary screen (AID 602276;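 active means inhibition at or above 50% at 10 µM; inactive means inhibition below 50%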;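 further: firefly luciferase from ISG56 promoter only with Renilla not read in this screen; 0% = Sendai virus plus DMSO and 100% = medium plus DMSO without virus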). Particulars: HEK293 RL24 IRF3 luciferase reporter, at 10 µM, stronger effect = higher value. (In general: Reporter assays use an easily measured gene product as a stand-in for the process of interest.)

Assay [11] can be described thus: TLR3 IRF3 reporter activation blockers – cell-based, poly I:C stimulus, luciferase, 10K MLSCN set, primary screen (AID 602277;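 active means inhibition of the reporter signal at or above 50%; inactive means inhibition below 50%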). Particulars: HEK293-TLR3 RL24 IRF3 luciferase reporter, at 10 µM, stronger effect = higher value.
The mark [12] stands for this setting: measured here: cell density z-score.
[13] abbreviates: measured here: nuclear c-Myc green intensity z-score.
The mark [14] stands for this setting: measured here: nuclear pErk red intensity z-score, stronger effect = higher value.

Here are results for 10 molecules from PubChem BioAssay.

By inhibition is commonly meant the relative decrease from the control value, in per cent.

Each structure is given as a SMILES string. Values joined by “and” are separate entries in the source; they are usually repeats but may differ in a detail not shown here. Equal entries are not always repeated. Active and inactive are the calls of the source.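 How the source made its calls, unless noted: active means inhibition at or above 50% relative to wild type and mutant plate controls; inactive means inhibition below 50%.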

Sequence of Voltage-gated potassium channel subunit beta-2 (Rattus norvegicus) (P62483 whole entry, looked up): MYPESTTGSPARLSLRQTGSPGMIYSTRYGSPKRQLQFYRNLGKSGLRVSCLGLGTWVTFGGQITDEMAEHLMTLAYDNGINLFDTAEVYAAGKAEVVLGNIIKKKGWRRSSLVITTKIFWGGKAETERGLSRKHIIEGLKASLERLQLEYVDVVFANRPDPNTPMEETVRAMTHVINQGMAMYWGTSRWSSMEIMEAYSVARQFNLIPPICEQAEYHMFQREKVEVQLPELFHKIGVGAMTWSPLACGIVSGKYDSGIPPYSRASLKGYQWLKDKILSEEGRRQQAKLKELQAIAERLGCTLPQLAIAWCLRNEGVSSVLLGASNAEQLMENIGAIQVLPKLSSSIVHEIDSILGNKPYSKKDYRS
Sequence of Alpha-2C adrenergic receptor (Homo sapiens) (P18825 whole entry, looked up): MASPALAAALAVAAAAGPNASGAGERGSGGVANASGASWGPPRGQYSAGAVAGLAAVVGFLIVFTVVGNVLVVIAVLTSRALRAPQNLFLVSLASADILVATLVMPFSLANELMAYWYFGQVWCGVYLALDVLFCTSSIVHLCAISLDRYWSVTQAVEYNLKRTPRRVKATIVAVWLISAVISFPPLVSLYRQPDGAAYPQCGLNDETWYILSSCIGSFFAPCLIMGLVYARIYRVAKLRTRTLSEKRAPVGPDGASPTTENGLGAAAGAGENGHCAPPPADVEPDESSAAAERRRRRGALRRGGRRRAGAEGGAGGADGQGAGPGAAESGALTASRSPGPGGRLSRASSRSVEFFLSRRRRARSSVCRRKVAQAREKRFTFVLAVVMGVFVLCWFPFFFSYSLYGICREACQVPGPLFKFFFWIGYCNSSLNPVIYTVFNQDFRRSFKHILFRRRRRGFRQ
Sequence of Dual specificity protein phosphatase 6 (Homo sapiens) (Q16828 whole entry, looked up): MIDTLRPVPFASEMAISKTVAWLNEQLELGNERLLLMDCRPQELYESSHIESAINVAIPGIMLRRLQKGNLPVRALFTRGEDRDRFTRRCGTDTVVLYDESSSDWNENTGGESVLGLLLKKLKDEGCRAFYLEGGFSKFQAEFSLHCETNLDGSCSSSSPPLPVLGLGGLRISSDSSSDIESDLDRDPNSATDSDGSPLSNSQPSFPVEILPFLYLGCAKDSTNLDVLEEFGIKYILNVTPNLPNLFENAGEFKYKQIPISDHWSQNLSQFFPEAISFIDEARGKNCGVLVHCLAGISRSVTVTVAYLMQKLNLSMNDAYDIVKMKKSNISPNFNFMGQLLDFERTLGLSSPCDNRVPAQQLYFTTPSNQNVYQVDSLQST

Turning to `c1ccc2c(c1)CCCC2C1=NCCN1` (centres undefined), the inhibition of aggregation in assay [1] is -2.2% (inactive). The nuclei count in assay [1] turned out to be 106%; in assay [2], 112%. Also, the inhibition in assay [2] is -52.5% (inactive); in assay [4] it was 5.79% (inactive); in [9] it was 8.79% (inactive) and 22.7% (inactive); in assay [10], 12.1% (inactive); in assay [11], 48.1% (inactive). Besides, the figures for the z-score in assay [3] (setting [12]), in assay [3] (setting [13]) and in [3] (setting [14]) were -1.5, 0.768 and 0.367, respectively. Moreover, in assay [5], the fluorescence slope is -0.464 (inactive). For the same molecule, in [6], the NADPH fluorescence slope was -5e-05 (inactive). In addition, in assay [7], the slope was 0.00529 (inactive). Also, the molecule was classed as inactive in [8].

With `O=C1CCc2cc(OCCCCc3nnnn3C3CCCCC3)ccc2N1`, in assay [1], the inhibition of aggregation is 14.7% (inactive). For the same molecule, the results for the nuclei count in [1] and in [2] were 106% and 136%, respectively. Besides, the inhibition in [2] was -114% (inactive); in assay [4] it was 27.1% (inactive); in assay [9] it was 3.02% (inactive) and 2.15% (inactive); in assay [10], -3.33% (inactive); in assay [11], 20.5% (inactive). Besides, the z-score in assay [3] (setting [12]) is 0.404; in [3] (setting [13]), -0.117; in assay [3] (setting [14]), -0.524. In assay [5], the fluorescence slope was -0.456 (inactive). For the same molecule, the NADPH fluorescence slope in assay [6] is -6.4e-05 (inactive). Also, in assay [7], the slope was 0.00334 (inactive). For the same molecule, the call in assay [8] was inactive.

As for `CC(=O)OCC(=O)[C@@]1(O)CC[C@H]2[C@@H]3CCC4=CC(=O)C=C[C@]4(C)[C@H]3[C@@H](O)C[C@@]21C`, the inhibition of aggregation in assay [1] was -0.6% (inactive). Further, the nuclei count worked out at 67.7% in assay [1] and 130% in assay [2]. Further, the inhibition in [2] was -93.5% (inactive); in [4] it was 9.37% (inactive); in assay [9] it was 24.9% (inactive); in [10], -13.7% (inactive); in assay [11], -1.49% (inactive). The z-score is -0.00243 in assay [3] (setting [12]), 0.765 in assay [3] (setting [13]) and -0.773 in [3] (setting [14]). Also, the fluorescence slope in [5] is -0.506 (inactive). Besides, the NADPH fluorescence slope in [6] is 4.9e-06 (inactive). Moreover, in assay [7], the slope was 0.00476 (inactive). Moreover, the molecule was called inactive in [8].

As to `COc1cccc2c1C(=O)c1c(O)c3c(c(O)c1C2=O)C[C@@](O)(C(C)=O)C[C@@H]3O[C@H]1C[C@H](N)[C@H](O)[C@H](C)O1`, the inhibition of aggregation in assay [1] is 49.1% (inactive). Also, the nuclei count was 0.6% in assay [1] and 84% in assay [2]. For the same molecule, the inhibition in [2] is 92.8% (active); in assay [4] it was 102% (active); in assay [9], 33% (inactive); in [10], -34.8% (inactive); in assay [11], 102% (active). Moreover, the z-score in [3] (setting [12]) came to 0.473; in assay [3] (setting [13]) it was 10.2; in assay [3] (setting [14]) it was 4.38. Besides, the fluorescence slope in assay [5] was -0.452 (inactive). For the same molecule, the NADPH fluorescence slope in assay [6] was -3.6e-05 (inactive). Besides, the slope in assay [7] is 0.00285 (inactive). Moreover, in assay [8], the molecule was called inactive.

For the molecule `Oc1c(Cl)cc(Cl)cc1Sc1cc(Cl)cc(Cl)c1O`, the inhibition of aggregation in assay [1] was 13.7% (inactive). Besides, the nuclei count in [1] was determined as 90%; in [2], 117%. For the same molecule, the inhibition was -49.8% (inactive) in assay [2]; 1.48% (inactive) in [4]; 155% (active) in assay [9]; 10.6% (inactive) in assay [10]; -53.7% (inactive) in assay [11]. In addition, the z-score is -0.357 in [3] (setting [12]), -0.512 in [3] (setting [13]) and 0.181 in assay [3] (setting [14]). For the same molecule, the fluorescence slope in [5] is -0.478 (inactive). In addition, the NADPH fluorescence slope in assay [6] was -6e-05 (inactive). The slope in assay [7] is 0.00369 (inactive). Further, the molecule was called inactive in [8].

`CNC(=O)Oc1ccc2c(c1)[C@]1(C)CCN(C)[C@@H]1N2C`: in assay [1], the inhibition of aggregation was 21.6% (inactive). Besides, the nuclei count was found to be 88.6% in assay [1] and 104% in assay [2]. Further, the inhibition in [2] was -22.9% (inactive); in [4] it was -6.41% (inactive); in assay [9], -0.375% (inactive) and -9.03% (inactive); in assay [10], 15.2% (inactive); in [11], 36.1% (inactive). In addition, the z-score in assay [3] (setting [12]) is -2.43; in [3] (setting [13]), -0.577; in assay [3] (setting [14]) it was -0.583. Further, the fluorescence slope in assay [5] was -0.435 (inactive). In addition, in assay [6], the NADPH fluorescence slope was 1.7e-05 (inactive). In addition, the slope in [7] was 0.00657 (inactive). Also, the call in assay [8] was inactive.

Turning to `CC(=O)OC[C@H]1O[C@@H](n2ncc(=O)[nH]c2=O)[C@H](OC(C)=O)[C@@H]1OC(C)=O`, in assay [1], the inhibition of aggregation was 14.3% (inactive). Moreover, the values for the nuclei count in assay [1] and in assay [2] were 77.3% and 116%, respectively. The inhibition in [2] was -22.1% (inactive); in assay [4] it was -0.828% (inactive); in [9] it was -10.6% (inactive); in assay [10] it was 13.3% (inactive); in assay [11], -14.5% (inactive). For the same molecule, the z-score was 1.58 in assay [3] (setting [12]), -1.02 in assay [3] (setting [13]) and 0.322 in [3] (setting [14]). Moreover, in assay [5], the fluorescence slope is -0.468 (inactive). Further, the NADPH fluorescence slope in [6] was -5.4e-05 (inactive). Besides, the slope in [7] was 0.0044 (inactive).

For `CC(=O)N[C@@H](CS)C(=O)O`, the inhibition of aggregation in assay [1] is 7.3% (inactive). Further, the values for the nuclei count in assay [1] and in assay [2] were 104% and 120%, respectively. For the same molecule, the inhibition in assay [2] is -49.2% (inactive); in [4], 1.48% (inactive); in assay [9] it was 3.13% (inactive) and -2.25% (inactive); in assay [10], 11.9% (inactive); in assay [11] it was 21% (inactive). In addition, the values for the z-score in assay [3] (setting [12]), in assay [3] (setting [13]) and in [3] (setting [14]) were 0.131, -1.67 and 0.657, respectively. Also, in assay [5], the fluorescence slope was -0.543 (inactive). The NADPH fluorescence slope in assay [6] is -3.7e-05 (inactive). Also, in assay [7], the slope was 0.0055 (inactive). Also, the outcome in assay [8] was inactive.

As for `COc1cc(C2Oc3cc(C4Oc5cc(O)cc(O)c5C(=O)C4O)ccc3OC2CO)ccc1O` (centres undefined), the inhibition of aggregation in assay [1] was 15.4% (inactive). In addition, the nuclei count was found to be 94.5% in assay [1] and 118% in assay [2]. Moreover, the inhibition was -86.6% (inactive) in assay [2]; -8.38% (inactive) in [4]; -8.52% (inactive) in [9]; -16.8% (inactive) in [10]; -16.2% (inactive) in [11]. In addition, the z-score is -0.357 in assay [3] (setting [12]), 0.711 in [3] (setting [13]) and -0.479 in assay [3] (setting [14]). Further, the fluorescence slope in assay [5] is -0.479 (inactive). Further, in assay [6], the NADPH fluorescence slope was 1.9e-05 (inactive). For the same molecule, in [7], the slope was 0.00477 (inactive). In addition, the molecule was classed as inactive in assay [8].

Turning to `CC(=O)Oc1ccc(C(c2ccc(OC(C)=O)cc2)c2ccccn2)cc1`, the inhibition of aggregation in assay [1] is -12.4% (inactive). The nuclei count in [1] amounted to 99.8%; in [2], 100%. Also, the inhibition in [2] is -68.3% (inactive); in [4] it was 5.79% (inactive); in assay [9], 19.6% (inactive); in assay [10], 12.5% (inactive); in assay [11], 40.9% (inactive). In addition, the z-score in [3] (setting [12]) was -0.73; in assay [3] (setting [13]), 0.784; in assay [3] (setting [14]) it was 0.224. Besides, the fluorescence slope in assay [5] is -0.45 (inactive). Further, in assay [6], the NADPH fluorescence slope was -2.1e-05 (inactive). Further, the slope in [7] is 0.00425 (inactive). The outcome in [8] was inactive.
